Sampled rows, rich in hits. Any-hit rate of the full collection: about 9.4%.
SMN2 splice up: increases expression of the SMN2 splice variant; HEK293 SMN2-luciferase splicing reporter, luminescence, 30-36 h; Potency, µM (top dose mostly 46.1 µM), inactives show at the highest dose activity change, positive = activation, usual class: activators; actives 2.8% (n = 210,000); AID 1458; note: % of control where 0% means no effect; nearly all actives have a fitted effect of over 55% in size
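HEK293 cells carry an SMN2 minigene-luciferase reporter in which exon 7 inclusion puts luciferase in frame. Cells were seeded at 2000 cells/well, attached for 10-12 hours, then exposed to compounds for 30-36 hours at 37C before ONE-Glo luminescence.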
NPC1 promoter act: activates the NPC1 promoter; Potency, µM (highest dose often 9.22 µM), for the others: at the top dose activation, usual class: activators; actives 2.4% (n = 320,000); Huh7 NPC1 promoter luciferase reporter, 24 h; note: % of control where 0% means no effect; nearly all actives have a fitted effect of over 60% in size
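Quantitative HTS used a cell-based reporter: Huh7 cells stably bearing the NPC1 promoter upstream of luciferase were treated with compounds for 24 h, and promoter activation was read as luminescence.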
ELG1 DNA repair: ELG1-dependent DNA repair inhibition | HEK293T ELG1-luciferase reporter, luminescence, 16 h; DNA damage induced by 5-fluorouridine | Potency, µM (doses to about 46.1 µM), for inactives: at the highest dose activity change, negative = inhibition, usual class: inhibitors | actives 2.3% (n = 330,000) | AID 504467; note: % is set by controls: 0 for no effect and ±100 for the full control effect; nearly all actives have a fitted effect of over 55% in size
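5-Fluorouridine DNA damage + compound/DMSO, 2,000 cells/well, 16 h, 37 °C/5% CO2. ONE-Glo, 30 min RT, luminescence. Readout = decrease in reporter signal.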
FLuc modulator: inhibits or activates purified firefly luciferase, miR-21 counter-screen; P08659; purified FLuc, Km substrates, luminescence inhibition; Potency, µM (doses to about 57.5 µM), for the others: at the highest dose activity change, negative = inhibition, actives largely listed as inhibitors; actives 6.9% (n = 360,000); AID 588342;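 note: plate controls were vehicle for no effect and reference inhibitor for full effect; nearly all actives have a fitted effect of over 55% in size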
Target sequence (P08659 whole entry, looked up): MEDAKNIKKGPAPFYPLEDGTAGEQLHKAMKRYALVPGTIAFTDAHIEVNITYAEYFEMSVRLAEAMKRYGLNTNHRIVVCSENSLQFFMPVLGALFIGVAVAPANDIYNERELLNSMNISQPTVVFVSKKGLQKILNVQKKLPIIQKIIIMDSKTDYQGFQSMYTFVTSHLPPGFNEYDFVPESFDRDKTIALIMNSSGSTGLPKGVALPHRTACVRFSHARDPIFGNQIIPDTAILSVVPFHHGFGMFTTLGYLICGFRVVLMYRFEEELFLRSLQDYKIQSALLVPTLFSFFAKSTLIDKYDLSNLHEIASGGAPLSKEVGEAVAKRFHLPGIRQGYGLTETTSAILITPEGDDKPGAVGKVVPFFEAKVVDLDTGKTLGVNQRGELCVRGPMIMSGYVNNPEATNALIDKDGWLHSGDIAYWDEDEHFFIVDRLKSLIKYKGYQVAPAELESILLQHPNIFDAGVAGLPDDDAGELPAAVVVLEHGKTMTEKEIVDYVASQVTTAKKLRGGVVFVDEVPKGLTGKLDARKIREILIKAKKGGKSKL
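Biochemical qHTS of compounds, final roughly 60 µM downward over six points, against 10 nM purified firefly luciferase using Km concentrations of substrates (10 uM D-luciferin, 10 uM ATP) in Tris acetate pH 7.5 buffer; luminescence output.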
Rab9 promoter act: Rab9 promoter activation. Huh7 Rab9 promoter-luciferase reporter, luminescence, 24 h. Potency, µM (titrated, usually from 9.22 µM), inactives show at the top dose activation, negative = inhibition, actives largely listed as activators. actives 2.8% (n = 320,000). AID 485297; note: % of control where 0% means no effect; nearly all actives have a fitted effect of over 60% in size
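Promoter activation is measured as luciferase luminescence in Huh7 cells stably transfected with a Rab9 promoter–luciferase construct, following 24 h compound exposure at 37 °C and 10 min reagent incubation at ambient temperature.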
ELG1 genotoxic: genotoxicity induction in ELG1-luciferase HEK293T cells. HEK293T ELG1-luciferase reporter, luminescence, 16 h. Potency, µM (highest dose often 46 µM), for inactives: top-dose activity change, positive = activation, hits mostly activators. actives 1.3% (n = 330,000); note: % of control where 0% means no effect; nearly all actives have a fitted effect of over 60% in size
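DMSO vehicle served as control against compound-treated ELG1-luciferase HEK293T cells; exposure lasted 16 hr at 37 °C and 5% CO2, followed by ONE-Glo luminescence detection after 30 min.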
The depositor's hits bear a star; u = inconclusive; x = no result given; [ ] = remark or other dose. Calls come from the whole dose curve; as a rule, active = well fitted curve in the direction sought with a large enough effect; inconclusive = small, poorly fitted or top-dose-only effect, or another doubt; inactive = no such curve, though single readings can be large; an effect the other way counts as inactive or inconclusive. Potency is the fitted concentration of half-maximal effect.

SMILES	SMN2 splice up	NPC1 promoter act	ELG1 DNA repair	FLuc modulator	Rab9 promoter act	ELG1 genotoxic
CCOC(=O)/C(C#N)=C/c1cc(C)n(-c2ccc(C)cc2)c1C	-6.7%	2.82µM*	u	2.39µM*	1µM*	1.84µM*
O/N=C/c1ccc(OCc2ccccc2F)c(Cl)c1	7.94µM*	u	u	2.69µM*	1.58µM*	5.17µM*
COc1ccc(C(=O)/C=C/c2ccc(O)cc2)c2c1CC(O)C(C)(C)O2 (centres undefined)	x	x	23.1µM*	x	x	-3.3%
Oc1c(CN2CCN(c3ccccn3)CC2)cc(Cl)c2cccnc12	-67.1%	-16.0%	u	0.2%	-32.6%	7.31µM*
CN(C)c1ccc(/C=C(/NC(=O)c2ccccc2)C(=O)N2CCCC2)cc1	x	-0.4%	-3.2%	16.9µM*	-1.1%	-1.6%
CC1(C)Cc2ccccc2C(N/N=C/c2ccc([N+](=O)[O-])cc2)=N1	-21.3%	-2.9%	u	-5.9%	-1.7%	4.5%
Cc1ccc(NC(=O)c2ccc3snnc3c2)cc1C	20µM*	u	u	15.1µM*	u	u
O=C(O)CSc1ncnc2c1sc1nc(-c3ccccc3)c3c(c12)CCC3	x	0.5%	8.1%	10.7µM*	-0.8%	3.7%
O=S(=O)(Nc1cccc(-c2ccc(N3CCCC3)nn2)c1)c1ccc(F)cc1F	x	x	x	15.1µM*	x	x
COCc1cc(O)c(O)c(O)c1-c1c(COC)cc(O)c(O)c1O	-8.6%	x	x	x	x	x
Cc1ccsc1/C=N/Nc1cccc(C(=O)O)c1	0.1µM*	3.16µM*	u	0.107µM*	0.0032µM*	u
O=C(Nc1ncc2c(n1)-c1ccccc1CC2)c1cccs1	-4.6%	15.5%	1.2%	19µM*	20.2%	1.4%
C/C(=N\NC(=O)c1ccccc1O)c1cccs1	3.55µM*	0.562µM*	u	7.57µM*	0.562µM*	u
Cc1ccoc1C(=O)Nc1ccc(CC(=O)O)cc1	u	-2.2%	u	1.69µM*	-4.0%	u
CCCCC(=O)Nc1cccc(NC(=O)c2ccc(Br)cc2)c1	23.7%	4.2%	-5.3%	-0.7%	4.1%	-0.9%
CCOc1ccccc1/C=N/NC(=O)c1cc(C(C)C)[nH]n1	x	2.8%	21.2%	u	0.2%	3.7%
COc1ccc(CCCc2nnc(SCC(=O)Nc3ccc(Cl)cc3)o2)cc1	-11.8%	x	x	1.4%	x	x
COc1ccccc1S(=O)(=O)Nc1cccc(-c2nnc3n2CCCCC3)c1	-3.4%	-3.0%	-0.5%	1.5%	-10.0%	-1.4%
COc1ccc(-c2nc(CSCC(=O)NCCc3ccc(OC)c(OC)c3)c(C)o2)cc1	-34.6%	x	x	-17.0%	x	x
O=C(NCC1CCN(Cc2cccc(F)c2)CC1)c1cc2ccc3cccnc3c2[nH]1	x	x	x	3.9%	x	x
CC(C)Oc1ccc(C(=O)NCCc2csc(-c3cccc(F)c3)n2)cc1	x	x	x	23.9µM*	x	x
Cn1cccc1C(=O)N1CCC[C@@]2(CCN(Cc3ccccc3)C2)C1	-8.6%	x	x	x	x	x
O=C(c1ccc(F)cc1)n1nc(-c2cccnc2)nc1NCc1ccccc1	13.0%	x	x	-3.2%	x	x
CCOC(=O)c1oc2ccc(CNCCO)c(Cl)c2c1C	23.8%	24.3%	u	16.9µM*	28.0%	u
CCCOc1ccc2c(c1)C(=NN=C(N)N)c1cc(OCCC)ccc1-2	x	-5.0%	u	u	0.6%	-3.6%
SMILES	SMN2 splice up	NPC1 promoter act	ELG1 DNA repair	FLuc modulator	Rab9 promoter act	ELG1 genotoxic
Cc1ccc(NC(=O)Cn2c(=O)n(CCC(=O)N3CCc4ccccc4C3)c(=O)c3ccccc32)c(C)c1	1.8%	x	x	-11.5%	x	x
O=C1OC(c2ccc(F)cc2)=C/C1=C\c1ccc([N+](=O)[O-])o1	-10.4%	-11.8%	12.1%	-18.8%	-7.0%	7.2%
O=C(NC(=S)Nc1ccc2c(c1)OCCO2)c1cccc(Br)c1	12.6µM*	3.16µM*	u	10.7µM*	3.16µM*	u
CNc1ncnc2ccc(-c3c(C)noc3C)cc12	x	-1.3%	x	3.2%	-1.1%	x
Cn1ccc(C(=O)N/N=C/c2c[nH]c3ccccc23)n1	x	u	u	15.1µM*	u	u
COc1ccc2c(c1)oc(=O)c1cc(OC)ccc12	x	2.51µM*	u	3.01µM*	2.51µM*	10.3µM*
CCOc1ccc(/C=C2\SC(=S)N(CCC(=O)O)C2=O)cc1	x	-10.6%	u	1.69µM*	-30.9%	0.1%
CCCn1c(SC(C(=O)Nc2cc(C)ccc2OC)c2ccccc2)nc2ccccc2c1=O (centres undefined)	-1.4%	-2.5%	18.4µM*	3.3%	-4.4%	-4.8%
O=C(OC(c1ccccc1)c1nccc2ccccc12)c1cccc([N+](=O)[O-])c1 (centres undefined)	-2.3%	16.3%	u	u	14.6%	u
NC(=O)[C@H]1CC2(CC(c3cccc(NC(=O)COc4ccc(Cl)cc4)c3)=NO2)CN1C(=O)c1ccc(Cl)cc1 (some centres undefined)	x	-0.2%	u	7.57µM*	-5.0%	-17.5%
CCCCC(=O)Nc1cccc(NC(=O)c2cccc(Br)c2)c1	10.2%	-6.6%	7.3µM*	-17.1%	-12.6%	-12.9%
Cc1ccc(-n2c(-c3ccccc3)c[n+]3c2CCC3)cc1	-32.1%	-37.2%	1.64µM*	-1.8%	-43.5%	-17.9%
O/N=C/c1cc(Br)ccc1OCc1cccc(F)c1	-17.2%	2.6%	20.4%	u	2.7%	-0.6%
COc1ccc(-c2cc(C(=O)O)nc3ccc4ccccc4c23)cc1OC	14.9%	9.7%	u	4.26µM*	2.8%	4.6%
Cc1[nH]n(-c2ccccc2)c(=O)c1N=Nc1cccc(C(=O)O)c1	x	u	u	0.269µM*	1.12µM*	u
COc1ccc(OC)c(-c2nn(-c3ccccc3)cc2C(=O)N2CCc3ccccc3C2)c1	x	-1.8%	u	2.1%	1.1%	-0.1%
COc1cccc(N(CC(=O)N2CCC(C)CC2)S(=O)(=O)c2ccc(C)cc2)c1	-5.5%	x	x	-6.3%	x	x
CCOc1ccccc1CNC(=O)c1ccc(NC(=O)N2CCSc3ncccc32)cc1	x	x	x	0.2%	x	x
Cc1ccc(C(=O)OCC(=O)Nc2ccccc2)cc1NC(=O)c1ccco1	5.7%	-3.0%	u	-12.7%	14.4%	u
CC(=O)c1c(C)[nH]c(C(=O)COC(=O)c2c(-c3ccccc3)noc2C)c1C	x	x	20.6µM*	x	x	-0.8%
COc1ccc(C2=CC(c3ccc(F)cc3)n3ncc(C(=O)Nc4ccc(C)cc4)c3N2)cc1 (centres undefined)	x	x	x	0.7%	x	x
COc1ccc(C2CC(=O)NC(NC(=O)c3ccc(Br)cc3)=N2)c(OC)c1OC (centres undefined)	x	x	x	-1.0%	x	x
CCOc1ccccc1NC(=O)CN1C(=O)CC(c2ccco2)Sc2ccccc21 (centres undefined)	-33.4%	x	x	u	x	x
O=C(CNC(=S)NC(=O)c1cccs1)c1ccccc1	x	12.6%	u	u	16.9%	u

From PubChem BioAssay
